Data taken from PubChem BioAssay (Tox21).
A number with no mark means an inactive call. Records with an inconclusive call do not appear. A call without a number means that no potency is given here. The source made the active and inactive calls. Unless noted, calls follow the shape of the dose curve; as a rule, active = well fitted curve in the direction sought with a large enough effect in the repeat runs; inconclusive = weak or mixed curves; inactive = no such curve, though single readings can be large; an effect the other way counts as inactive or inconclusive.

Columns and labels:
[1] = molecular target: Luciferin 4-monooxygenase (Photinus pyralis) (UniProt P08659); test: qHTS assay to identify small molecule inhibitors of firefly luciferase (AID 1224835); also: nearly all actives have a fitted effect of over 25% in size; also: potency is read from the fitted curve at half-maximal effect
Sequence of Luciferin 4-monooxygenase (Photinus pyralis) (P08659 whole entry, looked up): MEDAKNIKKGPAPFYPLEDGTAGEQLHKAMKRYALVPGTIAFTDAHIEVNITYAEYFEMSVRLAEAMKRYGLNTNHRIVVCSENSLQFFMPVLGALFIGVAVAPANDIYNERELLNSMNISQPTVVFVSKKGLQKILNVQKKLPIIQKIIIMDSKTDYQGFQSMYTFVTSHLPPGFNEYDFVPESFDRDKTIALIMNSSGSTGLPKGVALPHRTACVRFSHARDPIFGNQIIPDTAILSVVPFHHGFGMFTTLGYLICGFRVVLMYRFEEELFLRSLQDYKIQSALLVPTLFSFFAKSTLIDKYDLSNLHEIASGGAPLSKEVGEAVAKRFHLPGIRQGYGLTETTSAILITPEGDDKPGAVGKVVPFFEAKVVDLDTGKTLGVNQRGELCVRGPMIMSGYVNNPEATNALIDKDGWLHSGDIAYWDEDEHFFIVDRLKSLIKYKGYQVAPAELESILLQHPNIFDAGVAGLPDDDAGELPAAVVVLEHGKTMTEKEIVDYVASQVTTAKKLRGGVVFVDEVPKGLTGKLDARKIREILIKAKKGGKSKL
Summary of the method: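 Biochemical qHTS: compounds run as interplate titrations against purified firefly enzyme, with D-luciferin and ATP each at its KM concentration. Light output recorded by CCD imaging.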

[2] = qHTS assay to identify small molecule agonists of the constitutive androstane receptor (CAR) signaling pathway - cell viability counter screen (AID 1224836); also: nearly all actives have a fitted effect of over 45% in size
Summary of the method: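 HepG2-CYP2B6-hCAR, 2500 cells/well, 4 h pre-incubation; cpd 15 conc + PK11195 0.75 uM final; 23 h, 37 C/5% CO2; CellTiter-Fluor, fluorescence.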

[3] = qHTS assay to identify small molecule antagonists of the constitutive androstane receptor (CAR) signaling pathway - cell viability counter screen (AID 1224837); also: nearly all actives have a fitted effect of over 45% in size
Summary of the method: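 Counter screen run in HepG2-CYP2B6-hCAR cells: 4 hr settle, compound titration (15 concentrations) with 50 nM CITCO, 23 hr at 37 C/5% CO2, CellTiter-Fluor fluorescence.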

[4] = molecular target: Nuclear receptor subfamily 1 group I member 3 (Homo sapiens) (UniProt Q14994); test: qHTS assay to identify small molecule antagonists of the constitutive androstane receptor (CAR) signaling pathway (AID 1224838);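 also: HepG2 cells stably expressing hCAR with CYP2B6 luciferase reporter stimulated by CITCO; nearly all actives have a fitted effect of over 40% in size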
Sequence of Nuclear receptor subfamily 1 group I member 3 (Homo sapiens) (Q14994 whole entry, looked up): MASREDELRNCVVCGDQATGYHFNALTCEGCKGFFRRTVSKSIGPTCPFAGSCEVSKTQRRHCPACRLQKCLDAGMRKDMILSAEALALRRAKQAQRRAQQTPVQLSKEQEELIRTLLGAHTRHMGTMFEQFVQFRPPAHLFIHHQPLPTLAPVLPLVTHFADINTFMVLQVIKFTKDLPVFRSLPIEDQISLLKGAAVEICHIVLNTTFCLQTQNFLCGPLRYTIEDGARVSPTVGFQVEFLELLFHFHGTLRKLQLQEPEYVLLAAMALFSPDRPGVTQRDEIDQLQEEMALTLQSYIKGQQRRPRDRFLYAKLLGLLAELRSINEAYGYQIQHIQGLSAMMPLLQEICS
Summary of the method: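 Cell line: HepG2 double-stable for hCAR and CYP2B6-2.2kb reporter. Agonist: CITCO, 50 nM final. Compounds: 15 concentrations, 24 h, 37 C. Detection: ONE-Glo luminescence.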

[5] = molecular target: Nuclear receptor subfamily 1 group I member 3 (Homo sapiens) (UniProt Q14994); test: qHTS assay to identify small molecule agonists of the constitutive androstane receptor (CAR) signaling pathway (AID 1224839);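 also: HepG2 cells stably carrying human CAR and a CYP2B6 luciferase reporter; nearly all actives have a fitted effect of over 15% in size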
Summary of the method: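 HepG2-CYP2B6-hCAR cells, 2500/well, 4 h pre-incubation; compounds 15 conc.; PK11195 0.75 uM final; 24 h, 37 C/5% CO2; ONE-Glo luciferase read.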

[6] = qHTS assay to identify small molecule antagonists of the estrogen related receptor signaling pathway with the pleiotropic PPARgamma coactivator (PGC) from Tox21 10K library - cell viability counter screen (AID 1224840; active = well fitted cell-killing curve with a large enough effect in the repeat runs, not every such curve was filed as active; also: nearly all actives have a fitted effect of over 40% in size)
Summary of the method: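 Following seeding of 2,000 PGC/ERR cells/well and 6 hours' incubation, test compounds were delivered in DMSO. The plates then sat 17.5 hours at 37 C before a fluorogenic live-cell protease reagent (CellTiter-Fluor) was read after 30 min.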

[7] = qHTS assay to identify small molecule agonists of the estrogen related receptor signaling pathway with the pleiotropic PPARgamma coactivator (PGC) from Tox21 10K library (AID 1224842); also: nearly all actives have a fitted effect of over 15% in size
Summary of the method: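 PGC/ERR reporter cell line, 2,000 cells per well, incubated 6 h at 37 C before 23 nL compound in DMSO was added. After 18 h at 37 C, One-Glo luminescence read following 30 min at room temperature.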

[8] = molecular target: Thyrotropin receptor (Homo sapiens) (UniProt P16473); test: qHTS assay to identify small molecule agonists of the thyroid stimulating hormone receptor (TSHR) signaling pathway (AID 1224843; calls by dose curve; also: nearly all actives have a fitted effect of over 45% in size)
Sequence of Thyrotropin receptor (Homo sapiens) (P16473 whole entry, looked up): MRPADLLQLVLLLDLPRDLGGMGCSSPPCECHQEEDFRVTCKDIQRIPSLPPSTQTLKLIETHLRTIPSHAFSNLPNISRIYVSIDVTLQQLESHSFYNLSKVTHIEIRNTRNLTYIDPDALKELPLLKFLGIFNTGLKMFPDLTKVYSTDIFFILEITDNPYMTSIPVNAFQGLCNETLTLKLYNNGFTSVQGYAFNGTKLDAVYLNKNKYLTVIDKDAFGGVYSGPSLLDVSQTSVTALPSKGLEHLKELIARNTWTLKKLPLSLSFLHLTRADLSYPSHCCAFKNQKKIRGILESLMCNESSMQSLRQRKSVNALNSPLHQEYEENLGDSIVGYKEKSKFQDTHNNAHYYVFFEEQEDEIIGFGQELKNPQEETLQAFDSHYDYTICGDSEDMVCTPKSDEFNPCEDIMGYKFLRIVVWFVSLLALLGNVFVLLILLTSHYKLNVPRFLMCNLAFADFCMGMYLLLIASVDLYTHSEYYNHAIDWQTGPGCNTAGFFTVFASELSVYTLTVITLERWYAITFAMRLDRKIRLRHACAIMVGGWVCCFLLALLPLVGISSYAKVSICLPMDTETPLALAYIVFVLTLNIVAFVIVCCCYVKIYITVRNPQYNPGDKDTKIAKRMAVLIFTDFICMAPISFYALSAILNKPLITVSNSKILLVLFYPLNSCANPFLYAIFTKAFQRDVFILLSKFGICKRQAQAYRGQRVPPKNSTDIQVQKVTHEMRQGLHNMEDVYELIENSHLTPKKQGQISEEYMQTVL
Summary of the method: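 TSHR-HEK293 cells in agonist mode, 30 min room-temperature step, then cAMP measured by competitive HTRF (cAMP-d2 with anti-cAMP cryptate) after 1 h at room temperature. Tested at 15 concentrations in triplicate.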

[9] = qHTS assay to identify small molecule agonists of the hypoxia (HIF-1) signaling pathway - cell viability counter screen (AID 1224844; calls by dose curve; also: nearly all actives have a fitted effect of over 50% in size)
Summary of the method: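 Cells (HRE-bla ME-180, 2,000 per well) sat 5 hrs at 37C, got compound for 17 hrs, were read for CCF4-AM FRET, and were finally lysed with CellTiter-Glo for a 30 min room-temperature luminescence read.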

[10] = qHTS assay to identify small molecule agonists of H2AX (AID 1224845; active = well fitted activation curve with a large enough effect in the signal ratio in the repeat runs, not every such curve was filed as active; the % refers to the signal ratio)
Summary of the method: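 Wild-type CHO-K1 cells, plated overnight, exposed 3hr at 37C to 15 concentrations (0.76% DMSO final). Lysed, then HTRF anti-pH2AX (S139) cryptate and anti-H2AX-d2 antibodies, 24 hr room temperature; 665/620 nm emission read.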

[11] = qHTS assay to identify small molecule agonists of the hypoxia (HIF-1) signaling pathway (AID 1224846; active = well fitted activation curve with a large enough effect in the signal ratio in the repeat runs, not every such curve was filed as active; the % refers to the signal ratio)
Summary of the method: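 A low-serum medium (0.5% dialyzed FBS) holding 2,000 HRE-bla ME-180 cells per well is preincubated for 5 hrs, dosed with compounds by pintool, and kept a further 17 hrs at 37C, 5% CO2 before CCF4-AM FRET detection of beta-lactamase.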

[12] = qHTS assay to identify small molecule agonists of H2AX - cell viability counter screen (AID 1224847; calls by dose curve; also: top concentration of the series differs between compounds; nearly all actives have a fitted effect of over 30% in size)
Summary of the method: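 Cells plated first: CHO-K1, 1000 per well in 10% FBS medium, incubated overnight at 37C. Then 15-point compound titration added (final DMSO 0.76%) for 3 hr. Finally CellTiter-Glo added and luminescence read.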

[13] = qHTS assay to identify small molecule antagonists of the estrogen related receptor (ERR) signaling pathway from Tox21 library (AID 1224848); also: nearly all actives have a fitted effect of over 50% in size; also: potency is read from the fitted curve at half-maximal effect
Summary of the method: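 ERR reporter cell line (from NTP) seeded 2,000 cells/well, rested 6 h at 37 C/5% CO2, then pin-dosed with compounds in DMSO. After 18 h at 37 C, ONE-Glo added; luminescence read after 30 min at room temperature.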

[14] = qHTS assay to identify small molecule agonists of the estrogen related receptor (ERR) signaling pathway from Tox21 library (AID 1224849; calls by dose curve; also: nearly all actives have a fitted effect of over 15% in size); settings: ERR reporter cell line, ONE-Glo luciferase, 18 h
Summary of the method: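 Screening used an NTP-provided ERR luciferase cell line. Compounds in DMSO were added 6 h after seeding and left 18 h at 37 C before a 30 min ONE-Glo step and luminescence reading.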

[15] = qHTS RealTime-Glo MT Cell Viability Assay in HepG2 cells - 24 hour (AID 1224867); also: nearly all actives have a fitted effect of over 50% in size
Summary of the method: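 Cell number in HepG2 cultures estimated from NanoLuc luminescence generated by metabolic reduction of a prosubstrate by living cells. The homogeneous, nonlytic format allowed repeated reads at 0, 8, 16, 24, 32 and 40 h of compound exposure.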

[16] = qHTS RealTime-Glo MT Cell Viability Assay in HEK293 cells - 32 hour (AID 1224868); also: top concentration of the series differs between compounds; nearly all actives have a fitted effect of over 50% in size
Summary of the method: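 Homogeneous bioluminescent viability format in HEK293 cells (600 cells/well). Following 5 h at 37 C/5% CO2, 23 nL compound was pintooled; the signal was measured repeatedly during 40 h incubation.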

[17] = A CellTox Green Cytotoxicity Assay to monitor cytotoxicity in HEK293 cells - 0 hour (AID 1224869); also: nearly all actives have a fitted effect of over 50% in size; also: potency is read from the fitted curve at half-maximal effect
Summary of the method: (§1)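 Fluorescence intensity, read at 0, 8, 16, 24, 32 and 40 h of compound treatment, reflected dye binding to DNA of dead HEK293 cells; compounds (23 nL, DMSO) were added 5 h after plating cells with reagent.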

[18] = qHTS RealTime-Glo MT Cell Viability Assay in HepG2 cells - 40 hour (AID 1224870); also: nearly all actives have a fitted effect of over 50% in size
Summary of the method: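 HepG2 cells (600/well) mixed with RealTime-Glo MT reagent, settled 5 h at 37 C/5% CO2 before compound addition. Nonlytic NanoLuc luminescence from viable-cell prosubstrate reduction read repeatedly during 40 h treatment at 37 C.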

[19] = A CellTox Green Cytotoxicity Assay to monitor cytotoxicity in HEK293 cells - 40 hour (AID 1224871); also: nearly all actives have a fitted effect of over 45% in size
Summary of the method: as §1

Row | Compound | Potency [1] | Potency [2] | Potency [3] | Potency [4] | Potency [5] | Potency [6] | Potency [7] | Potency [8] | Potency [9] | Potency [10] | Potency [11] | Potency [12] | Potency [13] | activity change, positive = activation ([14]; at 92.4 µM (top of the series)) | Potency [15] | Potency [16] | Potency [17] | Potency [18] | Potency [19] | activity change, positive = activation ([14]; at 42.5 µM (top of the series))
1 | CCCCCCCC | inactive | inactive | inactive | inactive | inactive | inactive | inactive | inactive | inactive | inactive | inactive | inactive | inactive | 4.82% | inactive | inactive | inactive | inactive | inactive | 
2 | CCCC(=O)OCCc1ccccc1 | 79.6 µM (active) | inactive | inactive | inactive | inactive | inactive |  | inactive | inactive | inactive | inactive |  |  |  | inactive | inactive | 43.6 µM (active) | inactive |  | 
3 | COc1cccc(OC)c1C(=O)O | inactive | inactive | inactive | inactive | inactive | inactive |  | inactive | inactive | inactive | inactive | inactive |  |  | inactive | inactive | inactive | inactive |  | 
4 | C#C[C@]1(O)CC[C@H]2[C@@H]3[C@H](C)CC4=C(CCC(=O)C4)[C@H]3CC[C@@]21C | inactive | inactive | inactive | inactive | inactive | inactive | inactive |  | inactive |  | inactive |  | 23.7 µM (active) |  | inactive | inactive | inactive | inactive | inactive | -32.4%
5 | c1ccsc1 | inactive | inactive | inactive | inactive | inactive | inactive |  | inactive | inactive | inactive | inactive | inactive |  |  | inactive | inactive |  | inactive | inactive | 
6 | CCCC[P+](C)(CCCC)CCCC | inactive | inactive | inactive | inactive | inactive | inactive |  | inactive | inactive | inactive | inactive |  |  |  | inactive |  | inactive | inactive | inactive | 
7 | O=[N+]([O-])c1ccc(F)c(Cl)c1 | inactive | inactive | inactive | inactive | inactive | inactive |  | inactive | inactive | inactive | inactive | inactive |  |  | inactive | inactive | inactive | inactive |  | 
8 | COc1ccc(NC(=O)CC(C)=O)cc1 | inactive | inactive | inactive | inactive | inactive | inactive |  | inactive | inactive | inactive | inactive |  |  |  | inactive | inactive | inactive | inactive |  | 
